Seven compounds from PubChem BioAssay (NCATS) can be followed below.

Results filed as inconclusive are left out. Where a call stands in place of a potency, no number is given. Calls of active or inactive are those of the source. The call rests on the fitted dose curve; in most records, active means well fitted inhibition curve with a large enough effect; inconclusive means small, poorly fitted or top-dose-only effect; inactive means no such curve, though single readings can be large or run the other way.

Assay [1] concerns Zika virus NS2B-NS3 protease (linked construct). Put plainly: Primary screen NINDS Rhodamine qHTS for Zika virus inhibitors (AID 1347160). Further: nearly all actives have a fitted effect of over 55% in size. An outline of the steps:
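Percent inhibition, normalized to uninhibited and enzyme-free controls, is fitted to a 4-parameter Hill equation. Fluorescence change comes from a 15-min cleavage of 1.5 microM bis-peptide Rhodamine110 substrate by 25 nM linked NS2B-NS3 at room temperature.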
Background: Quantitative high-throughput screening tests each substance at several concentrations.

Assay [2] can be described thus: Confirmatory screen NINDS Rhodamine qHTS for Zika virus inhibitors (AID 1347161).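 Further: purified Zika NS2B-NS3 protease with linked NS2B cofactor domain and Rhodamine110 peptide substrate; series mostly up to about 110 µM; nearly all actives have a fitted effect of over 60% in size.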 An outline of the steps:
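Enzyme (25 nM, linked NS2B-NS3) was preincubated 15 min with compound in 10 mM Tris-HCl pH 8.0, 0.01% Tween 20. Rhodamine110 substrate (1.5 microM) was then added and fluorescence read at start and after 15 min.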

Assay [3] can be described thus: Tertiary RLuc qRT-PCR qHTS assay for Zika virus inhibitors (AID 1347169). Further: top concentration of the series differs between compounds; nearly all actives have a fitted effect of over 55% in size. An outline of the steps:
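Vero, 1,000 cells/well, o/n 37 C; cpd pinned in DMSO; ZIKV-RLuc Cambodian, MOI 1-2, 48-72 h 37 C; live-cell RLuc substrate, lum read at 1-1.5 h.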
In general terms: Real-time PCR tracks product formation cycle by cycle.

Regarding `COc1c2c(c(C)c3c1C(=O)OC3)OC1(C)CC(O)C34OC(OC)(CC(OC(C)=O)C3(C)C1C2)OC4(C)C` (configuration not stated), in assay [1], the Potency result is “inactive”. Same read-out and setting: the same measure for `CC1=CC(=O)[C@H]2C(C)(C)CCC[C@]2(C)[C@@]1(O)CO`: “inactive”; for `Nc1nc(Nc2ccc(S(N)(=O)=O)cc2)n(C(=S)Nc2c(F)cccc2F)n1`: “inactive”; for `CC(C)(O)c1ccc2c(c1)C(O)C[C@H]1[C@](C)(C(=O)O)CCC[C@]21C` (some centres not stated): “inactive”. On the same count and under the same terms, with `CC(C)c1ccc2c(c1)C(=O)CC1[C@@](C)(C(=O)O)CCC[C@]21C` (some centres not stated) the entry was “inactive”. As for `C/C=C/C1=CC2=C(CO1)C(=O)C(C)(O)C(OC(=O)c1c(C)cc(OC)cc1O)C2` (configuration not stated), in assay [2], the Potency result was “inactive”.

For the compound `C=C1C(=O)O[C@H]2C1[C@H](OC(=O)/C(=C/CO)COC(=O)/C(C)=C/CO)CC(=C)[C@@H]1CC(=O)[C@@H](C)[C@@H]12` (some centres not stated), in assay [3], the Potency entry is “inactive”.
